Pf apPOL inh: Pf-apPOL DNA polymerase inhibition | AID 1794808 | inhibition, % at 10 µM | Recombinant Pf-apPOL, molecular beacon fluorescence, 1.5 h | 210,000 tested, 0.25% active
mHTT CaM bind: disrupts binding of mutant huntingtin to calmodulin. P42858. AlphaScreen His-mHTT/GST-CaM binding, luminescence. inhibition, % at 15 µM. 190,000 tested, 3.6% active;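 also: 0% = both proteins with DMSO and 100% = one protein alone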
Active calls of the source: *; · = no result shown; ! = not active in a repeat. The list is not random: actives were taken first. Their share in the collection is about 3.5%. Rule as the data show it: active = inhibition above about 50%; inactive = the rest.

SMILES	Pf apPOL inh	mHTT CaM bind
COc1cc(CN2CCN(c3ccc(C(C)=O)cc3)CC2)cc(I)c1O	-1.8	55.3*
COc1cc([N+](=O)[O-])cc2[nH]c(-c3ccccc3)cc12	-3.2	-2.0
O=C(NCCc1c[nH]c2ccccc12)Nc1ccc(Cl)cc1	-2.9	·
Cc1nc2ccc3nc(NC(=O)c4ccccc4Cl)sc3c2s1	-7.4	72.0*!
COc1ccc2cc(C(=O)N3CCc4c(c(C(=O)NCc5ccccc5)nn4C)C3)[nH]c2c1	-2.3	36.7
CCC(=O)Nc1cccnc1-c1ccc(C(=O)NCCC2=CCCCC2)cc1	0.6	25.0
Cc1cccc(C2=NN(c3ccc(Br)cc3)[C@@H](C(=O)N3CCOC3=O)[C@@H]2c2ccccc2)c1	0.4	-78.2
Clc1cccc(-c2n[nH]c(-c3ccccc3)n2)c1	-3.7	·
O=[N+]([O-])c1ccc(-c2cn3c(n2)SCC3)cc1	-13.4	18.5
Cn1c(=O)c2c(nc3n(-c4ccccc4)c(-c4ccc(F)cc4)cn23)n(C)c1=O	0.4	-4.0
Cc1ccc(CNC(=O)c2cnn3c(C)c(Cc4cccc(Br)c4)c(C)nc23)cc1	-6.3	6.0
Oc1cccc(Nc2nc(-c3ccc(Cl)cc3)cs2)c1	-5.1	97.1*
CNC(=O)c1cc(Nc2nnc(-c3ccc(O)cc3)c3ccccc23)ccc1OC	-15.2	19.0
Cc1ccc(C2=NN(S(=O)(=O)c3ccccc3)C(c3ccccc3F)C2)cc1 (stereo not given)	7.3	2.0
CC1=NN(c2ccccc2)C(=O)/C1=C/c1ccc(-c2ccc(Cl)c(C(=O)O)c2)o1	-3.2	77.0*
Cc1sc(NC(=O)c2ccc3c(c2)OCO3)c(C#N)c1C	-10.3	3.7
Cc1ccc(C(NC(N)=O)c2cccc(C)c2)cc1 (stereo not given)	-7.3	-3.2
CCCNC(=O)c1nc(-c2oc3c(C)cccc3c2C)no1	2.5	-17.8
COc1ccc(NC(=S)NN=c2cc(C)c3cc4c(cc3o2)OC2(CCCCC2)CC4)c(OC)c1	-0.9	41.6
CC(CC(=O)O)C(C)c1ccccc1 (stereo not given)	-2.1	-1.5
CC1=NN(c2nn[nH]n2)C(=O)/C1=C\c1cccs1	·	100.2*
CC(C)(C)n1nc2c(c1NC(=O)c1cc([N+](=O)[O-])ccc1Cl)CSC2	-0.7	11.0
Nc1nc(NCc2ccccn2)n[nH]1	-5.2	·
COc1ccc(C2CC(=O)Oc3cc(OC)ccc32)cc1 (stereo not given)	-2.3	-0.5
CCN1C(=O)COc2ccc(-c3noc(-c4ccc(C)c(C)c4)n3)cc21	2.7	-5.3
SMILES	Pf apPOL inh	mHTT CaM bind
Cc1nc2sccn2c(=O)c1NC(=O)Cc1cccc(F)c1	1.7	-1.4
COc1ccc2c(c1)OC(=Cc1cc(OC)c(OC)c(OC)c1)C2=O	-13.2	5.9
O=[N+]([O-])c1c(Sc2nnnn2C2CCCCC2)ncnc1Sc1nnnn1C1CCCCC1	·	-0.3
CCCCC(=O)NC(c1ccc(OC)cc1)c1cc(Cl)c2cccnc2c1O (stereo not given)	9.6	26.0
Cc1ccccc1N=C1Nc2cc(Cl)c(Cl)cc2N[C@]12C[C@H]1CCCC(=O)N3CC[C@@H](C2)[C@@H]13	-7.6	85.7*
Cn1ccc2c(-c3ccc(F)nc3)cc3c(c21)C1CCC3C1 (stereo not given)	5.0	28.0
O=C(c1cccs1)N1CCCC(c2ccnc(Nc3ccccc3)n2)C1 (stereo not given)	0.2	61.3*
CC1=C(C(=O)Nc2ccccc2)C(c2ccccc2)n2c(s/c(=C\c3ccco3)c2=O)=N1 (stereo not given)	0.3	9.0
O=C1OC(c2cccc(F)c2)=N/C1=C\c1ccc(Cl)cc1	-2.8	8.0
Cc1cccc(CN2CCCn3nc(C(=O)Nc4ccccc4F)cc3C2=O)c1	-3.4	-6.2
Nc1c(Oc2ccccc2)c(Oc2ccccc2)c(N)c2c1C(=O)c1ccccc1C2=O	-2.7	97.0*
Cc1cc(C)nc(N=C(N)Nc2cc(Cl)ccc2Cl)n1	4.8	1.0
N#CC(=NOS(=O)(=O)c1ccc(Cl)cc1)S(=O)(=O)c1cccs1	-0.5	·
O=c1c(Oc2ccccc2)c(C(F)(F)F)oc2c3c(ccc12)OCCO3	-8.2	23.0
CC(C)C(=O)Nc1c2c(nn1-c1ccc(Oc3ccccc3)cc1)CSC2	5.3	65.0*
CC1(C)CC(=O)C2=C(C1)Nc1ccccc1NC2c1cccc([N+](=O)[O-])c1 (stereo not given)	-2.1	-0.5
CCNC(=O)N(C)CC(=O)N1N=C(c2ccccc2Cl)CC1c1ccccc1F (stereo not given)	2.7	37.0
N#CC1=C(N)N(c2ccccc2)C2=C(C(=O)CCC2)C1c1cccs1 (stereo not given)	-10.5	30.0
O=C(Nc1ccc(F)c(F)c1)c1ccc(F)c(S(=O)(=O)NCc2ccco2)c1	-21.4	0.0
CCOc1ccc(C2(c3ccc(O)cc3)CCCCC2)cc1	-2.4	85.7*
O=[N+]([O-])c1cccc(C=Nc2ccc(O)c(-c3nc4ccccc4[nH]3)c2)c1O	0.5	68.0*
Cc1ccc(N2CCN(S(=O)(=O)c3ccc(Cl)c(Cl)c3)CC2)nn1	-7.6	-9.6
Cc1cc(C(=O)N2CCC(C(N)=O)CC2)ccc1[N+](=O)[O-]	5.0	0.0
CC(C)Oc1ccc(C2(C)NC(=O)NC2=O)cc1 (stereo not given)	-12.9	-5.8
O=C1NC(=Nc2ccccc2)S/C1=C/c1cc(Br)ccc1O	-41.3	55.0*
SMILES	Pf apPOL inh	mHTT CaM bind
COc1ccc(C2/C=C\CN(S(=O)(=O)c3ccc4ccccc4c3)CC(=O)N2Cc2ccc(F)cc2)cc1 (stereo not given)	-5.5	16.6
COCOCCn1cc(CN2CCS(=O)(=O)N(Cc3ccc(-c4ccc(F)nc4)cc3)C(CC(C)C)C2=O)nn1 (stereo not given)	5.5	50.1*
N#CCC[C@@H]1CC[C@]2(CCCN(C(=O)c3ccccc3)C2)O1	-9.7	-11.9
Cc1cccc(-c2cc(NC(=O)c3ccc([N+](=O)[O-])cc3)n[nH]2)c1	1.3	5.4
COc1ccc(C(CCN2CCN(c3ccccc3)CC2)c2c(O)cc(OC)cc2OC)cc1 (stereo not given)	-7.2	71.8*
O=C(C1CCCCC1)N1CCC(O)(c2ccccc2)C(N2CCCC2)C1 (stereo not given)	-10.8	50.9*
COc1ccc(CCC(C)Nc2ccc(OC)cc2OC)cc1 (stereo not given)	0.0	85.1*
O=C(Cc1ccccc1F)N1CCCC(c2ccnc(Nc3ccccc3)n2)C1 (stereo not given)	-1.9	85.6*
O=[N+]([O-])c1ccc(N2CCN(S(=O)(=O)c3ccccc3)CC2)cc1SCc1ccco1	-8.9	98.3*
CC(C)C[C@@H](CO)N(Cc1ccccc1)S(=O)(=O)N(Cc1ccccc1)[C@H](CO)CC(C)C	-1.7	93.2*
COc1cccc(C2c3c(oc4ccccc4c3=O)C(=O)N2CCN(C)C)c1OC (stereo not given)	-4.7	-0.2
Cc1cccc(C(=O)Nc2ccc(I)cc2)c1	77.4*	-31.5
CC(=Cc1ccccc1)C=C1SC(=S)N(C(Cc2ccccc2)C(=O)O)C1=O (stereo not given)	-135.0	85.3*
O=C(CN1C(=O)S/C(=C\c2c(Cl)cccc2Cl)C1=O)Nc1cc([N+](=O)[O-])ccc1O	-19.1	61.0*
COc1cc(/C=C2\C(=O)NN(c3ccc(F)c(Cl)c3)C2=O)ccc1O	1.0	33.0
Cc1ccc(C(=O)N/C(=C\c2ccccc2F)C(=O)N2CC3CC(C2)c2cccc(=O)n2C3)cc1 (stereo not given)	-3.9	10.0
Cc1cccc(NC(=O)CN2C(=O)C(c3ccc(F)cc3)=NC23CCCCCC3)c1	-1.6	-11.9
CC1=NN(c2ccccc2)C(=O)/C1=C/c1ccc(Br)s1	2.1	46.0
COc1nonc1OCCN1CCN(c2ccc(C(F)(F)F)cc2[N+](=O)[O-])CC1	-5.1	31.0
CCSc1ccc(Cc2nnc(NC(=O)c3cccs3)o2)cc1	-221.3	56.6*

Assay outcomes (PubChem)
